According to PubChem BioAssay (NCATS):
“And” between values parts separate entries of the source, which are not always exact repeats. Equal values may be shown once. The source made the active and inactive calls.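 How the source made its calls: active means compounds whose dose series gives a full or clear partial fitted curve of increased nuclear translocation; inconclusive means weak partial curve or effect only at the top dose; inactive means no dose-dependent translocation response.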
Potency means the concentration at half of the fitted maximal effect.

Each compound was assayed against Glucocorticoid receptor (Homo sapiens) (UniProt P04150) (assay: GR-GFP Redistribution (AID 450)). Conditions: U2OS GR-GFP nuclear translocation, laser cytometry, 2 h.
Chain of Glucocorticoid receptor (Homo sapiens) (P04150 whole entry, looked up): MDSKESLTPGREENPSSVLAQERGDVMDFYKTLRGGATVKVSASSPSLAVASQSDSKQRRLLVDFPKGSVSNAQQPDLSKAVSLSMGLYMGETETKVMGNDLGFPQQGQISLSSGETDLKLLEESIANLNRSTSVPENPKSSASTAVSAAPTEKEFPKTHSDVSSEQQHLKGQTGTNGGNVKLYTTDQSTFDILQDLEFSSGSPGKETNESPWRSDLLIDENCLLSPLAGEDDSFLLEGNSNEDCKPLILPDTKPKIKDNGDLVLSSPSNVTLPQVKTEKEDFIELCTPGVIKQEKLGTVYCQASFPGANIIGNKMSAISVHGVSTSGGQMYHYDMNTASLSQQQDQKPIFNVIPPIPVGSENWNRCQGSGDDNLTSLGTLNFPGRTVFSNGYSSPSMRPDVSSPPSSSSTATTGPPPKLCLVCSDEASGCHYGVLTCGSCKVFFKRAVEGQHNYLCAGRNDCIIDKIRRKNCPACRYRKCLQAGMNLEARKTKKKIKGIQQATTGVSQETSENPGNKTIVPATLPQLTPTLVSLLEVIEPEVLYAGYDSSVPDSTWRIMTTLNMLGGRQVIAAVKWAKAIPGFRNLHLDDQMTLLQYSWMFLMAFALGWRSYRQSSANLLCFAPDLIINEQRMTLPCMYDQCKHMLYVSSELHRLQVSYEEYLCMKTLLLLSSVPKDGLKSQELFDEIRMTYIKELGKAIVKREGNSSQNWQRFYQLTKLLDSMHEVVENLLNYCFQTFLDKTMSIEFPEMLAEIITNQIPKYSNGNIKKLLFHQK
In the case of `Nc1nc(OCc2ccccc2)c2[nH]cnc2n1`, the Potency is reported as > 46 µM (inactive).
`Cc1c(OCC(F)(F)F)ccnc1CS(=O)c1nc2ccccc2[nH]1` (centres undefined) was tested, and the Potency was > 46 µM (inactive) and > 20.6 µM (inactive).
With `N=C(N=C(N)N)N1CCOCC1` the Potency was > 20.6 µM (inactive) and > 46 µM (inactive).
In the case of `CC(C)Oc1ccc2c(=O)c(-c3ccccc3)coc2c1`, the Potency is reported as > 20.6 µM (inactive).
For `COc1ccccc1N1CCN(CCN(C(=O)C2CCCCC2)c2ccccn2)CC1`, the Potency was > 46 µM (inactive).
For `c1ccc2[nH]c(-c3cscn3)nc2c1`, the Potency was > 20.6 µM (inactive).
With `CCOc1cc(CC(=O)N[C@@H](CC(C)C)c2ccccc2N2CCCCC2)ccc1C(=O)O` the Potency was 2.1 µM (active).
For `O=c1ccc2ccc(O)c(O)c2o1`, the Potency was > 46 µM (inactive).
For `Nc1ccc(S(N)(=O)=O)cc1`, the Potency was > 20.6 µM (inactive).
For `Cc1cccc(C#Cc2ccccc2)n1`, the Potency was > 46 µM (inactive).
`CCc1nc(N)nc(N)c1-c1ccc(Cl)cc1` was tested, and the Potency was > 20.6 µM (inactive).
With `CN1C(C(=O)Nc2ccccn2)=C(O)c2sccc2S1(=O)=O` the Potency was > 20.6 µM (inactive).
With `O=C(O)c1cccnc1Nc1cccc(C(F)(F)F)c1` the Potency was > 46 µM (inactive) and > 20.6 µM (inactive).
In the case of `NC(=NCc1ccccc1)NC(=O)c1nc(Cl)c(N)nc1N`, the Potency is reported as > 46 µM (inactive) and > 20.6 µM (inactive).
`COc1c2occc2cc2ccc(=O)oc12` was tested, and the Potency was > 20.6 µM (inactive).
In the case of `O=c1c(O)c(-c2cc(O)c(O)c(O)c2)oc2cc(O)cc(O)c12`, the Potency is reported as > 46 µM (inactive) and > 20.6 µM (inactive).
`NNc1nncc2ccccc12` was tested, and the Potency was > 46 µM (inactive) and > 20.6 µM (inactive).
`CCC1=C(C)CN(C(=O)NCCc2ccc(S(=O)(=O)NC(=O)NC3CCC(C)CC3)cc2)C1=O` (centres undefined) was tested, and the Potency was > 20.6 µM (inactive).
For `O=c1cc(N2CCOCC2)oc2c(-c3ccccc3)cccc12`, the Potency was > 46 µM (inactive).
In the case of `Nc1cc(C(Cl)=C(Cl)Cl)c(S(N)(=O)=O)cc1S(N)(=O)=O`, the Potency is reported as > 20.6 µM (inactive).
In the case of `CC1(C)C(=O)N(CCN2CCC(C(=O)c3ccc(F)cc3)CC2)c2ccccc21`, the Potency is reported as > 46 µM (inactive).
In the case of `O=c1c(O)c(-c2ccc(O)cc2O)oc2cc(O)cc(O)c12`, the Potency is reported as > 46 µM (inactive) and > 20.6 µM (inactive).
`Nc1nc(Cl)nc2c1ncn2[C@H]1C[C@H](O)[C@@H](CO)O1` was tested, and the Potency was > 20.6 µM (inactive).
`CCCCN(CCCC)CCC(O)c1cc2c(Cl)cc(Cl)cc2c2cc(C(F)(F)F)ccc12` (centres undefined) was tested, and the Potency was > 20.6 µM (inactive).
